# Several values for one entry are separate records, joined by “and”; a condition that tells them apart may be missing. Identical values can stand only once. Counter-ions that a name gives are not always drawn. ± gives the standard deviation.
# System: THP-1
# Assay: THP-1 cell loss relative to DMSO control; higher = more host cell loss (toxicity); extreme values may be limits of the assay
# Conditions: 10 µM; 4 days; infection: M. tuberculosis H37Rv
# Method: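 OICR kinase inhibitor library screened in duplicate at 10 uM against M. tuberculosis-infected THP-1 macrophages, 4 days at 37 C. THP-1 cell loss (cytotoxicity or loss of adherence) was quantified from Hoechst-stained nuclei counts by high-content imaging and normalised to the 1% DMSO control; 100 = complete loss of host cells.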
row,SMILES,THP-1 cell loss
1,O=S(=O)(Nc1ccccn1)c1ccc(N=Cc2c(O)[nH]c3ccc4ncsc4c23)cc1,100%
2,Nc1nc(Nc2ccc(S(N)(=O)=O)cc2)nn1C(=S)Nc1c(F)cccc1F [Cdk1/2 Inhibitor III],5.81 ± 8.1%
3,S=C(NCc1ccc2c(c1)OCO2)N1CCN(c2ncnc3c2oc2ccccc23)CC1,20.7 ± 25%
4,Cc1ccc2c(=O)c3ccccc3n(CCCN)c2c1C,100%
5,NCC(=O)Nc1ccc(-n2nc(C(F)(F)F)cc2-c2ccc3c(ccc4ccccc43)c2)cc1,33.1 ± 2.5%
6,Cc1ccc(NC2=CC(=O)c3sc(C)nc3C2=O)cc1 [Ryuvidine],100%
7,CNC(=O)c1cc(Oc2ccc(NC(=O)Nc3ccc(Cl)c(C(F)(F)F)c3)c(F)c2)ccn1,43.8 ± 13%
8,COc1nccc(-c2c(-c3ccc(F)cc3)ncn2C2CCC(O)CC2)n1 (stereo unspecified),1.08 ± 1.5%
9,Oc1cccc(-c2nc(N3CCOCC3)c3sccc3n2)c1 [PI3-Kinase a Inhibitor 2],62 ± 6.5%
10,CC(C)[C@H](CO)Nc1nc(Nc2ccc(C(=O)O)c(Cl)c2)c2ncn(C(C)C)c2n1 [Purvalanol B],1.78 ± 2.5%
11,O=C(O)c1cc(N(Cc2ccccc2O)Cc2cc(O)ccc2O)ccc1O [Lavendustin A],4.39 ± 6.2%
12,CC(=O)c1c(C)c2cnc(Nc3ccc(N4CCNCC4)cn3)nc2n(C2CCCC2)c1=O,30.5 ± 8.2%
13,Cc1cnc(Nc2ccc(OCCN3CCCC3)cc2)nc1Nc1cccc(S(=O)(=O)NC(C)(C)C)c1,100%
14,C/C(=N\N=C(N)N)c1ccc(NC(=O)c2cc3cccc([N+](=O)[O-])c3[nH]2)cc1,0%
15,C[C@@H](N)[C@H]1CC[C@H](C(=O)Nc2ccncc2)CC1,15.7 ± 22%
16,Fc1ccc(-c2nc3n(c2-c2ccncc2)CCS3)cc1,7.21% and 5.2%
17,Cn1cncc1[C@@](N)(c1ccc(Cl)cc1)c1ccc2c(c1)c(-c1cccc(Cl)c1)cc(=O)n2C [Tipifarnib],29.6 ± 27%
18,Cc1ccc(-n2nc(C(C)(C)C)cc2NC(=O)Nc2ccc(OCCN3CCOCC3)c3ccccc23)cc1,50 ± 71%

row,SMILES,THP-1 cell loss
1,COc1cc(OC2CCN(C)CC2)ccc1Nc1ncc2c(n1)n(C1CCCC1)c(=O)n2C,87.6 ± 18%
2,COc1cc(Nc2c(C#N)cnc3cc(OCCCN4CCN(C)CC4)c(OC)cc23)c(Cl)cc1Cl [Bosutinib],59.6 ± 15%
3,C=CC[C@@H]1/C=C(\C)C[C@H](C)C[C@H](OC)[C@H]2O[C@@](O)(C(=O)C(=O)N3CCCC[C@H]3C(=O)O[C@H](/C(C)=C/[C@@H]3CC[C@@H](O)[C@H](OC)C3)[C@H](C)[C@@H](O)CC1=O)[C@H](C)C[C@@H]2OC,0%
4,CCn1c(-c2nonc2N)nc2c(C#CC(C)(C)O)ncc(OC[C@H]3CCCNC3)c21,15.8 ± 3.6%
5,NC(=O)c1sc2c([N+](=O)[O-])cc(C(F)(F)F)cc2[n+]1[O-] [Cyclapolin 9],35.6 ± 12%
6,O=c1cc(N2CCOCC2)oc2c(-c3ccccc3)cccc12,59.5 ± 13%
7,COc1cc(O)c2c(c1)/C=C/C[C@H](O)[C@H](O)C(=O)/C=C\C[C@H](C)OC2=O [(5Z)-7-Oxozeaenol],100%
8,COc1cc2/c(=N/c3ccc(Br)cc3F)nc[nH]c2cc1OCC1CCN(C)CC1 [Vandetanib],40.7 ± 6.5%
9,Cc1cc(Nc2cc(N3CCN(C)CC3)nc(/C=C/c3ccccc3)n2)n[nH]1,70.7 ± 19%
10,COc1cc(SC)ccc1C(=O)N1CCC(Cc2ccccc2)CC1,0.379 ± 0.54%
11,CCN(CC)CC1CCN(c2ncc3ncnc(Nc4ccc(F)c(Cl)c4)c3n2)CC1 [BIBU 1361 dihydrochloride],100%
12,COc1cc2c(cc1OC)-c1[nH]nc(Nc3cccc(F)c3)c1C2,27.5 ± 16%
13,CCN(CC)CCNC(=O)c1c(C)[nH]c(/C=C2\C(=O)Nc3ccc(F)cc32)c1C [Sunitinib Malate],53.7 ± 18%
14,O=Nc1c(-c2c(O)[nH]c3cc(Br)ccc23)[nH]c2ccccc12 [6-bromoindirubin-3'-oxime],100%
15,CN(C)CCOc1cc(-c2cn[nH]c2)ccc1NC(=O)C1COc2ccccc2O1 (stereo unspecified),0%
16,O=c1c(-c2ccc(O)cc2)coc2cc(O)cc(O)c12 [Genistein],4.45 ± 2.2%
17,O=C(Nc1cccc(Nc2ncc(Br)c(NCCc3cnc[nH]3)n2)c1)N1CCCC1,36 ± 15%
18,Clc1ccc(Nc2nnc(Cc3ccncc3)c3ccccc23)cc1 [Vatalanib dihydrochloride],39.2 ± 3.4%

# Reference: the supplement of paper PMC7530171
